Measured values published in PubChem BioAssay (NCI).
Where “and” joins values, the source holds several entries; their conditions need not be identical. Equal entries are not always repeated. This is part of a sample that, as a whole, favours compounds with a hit. Of some 79,000 tested, about 15% had one in any assay. More than one record can exist for a structure, and the calls need not agree. Calls of active or inactive are those of the source. Cut-off read from the data, not from the text of the source: active = growth inhibition above about 70%; inactive = the rest.

Experiments:
[1] = NCI Yeast Anticancer Drug Screen. Data for the sgs1 strain (AID 173);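 note: 0% = growth of vehicle-only control cultures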; conditions: S. cerevisiae sgs1 mutant, stronger effect = higher value
Summary of the method: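 Compounds applied to genetically altered yeast; growth compared with vehicle-treated cultures to give % inhibition.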

[2] = NCI Yeast Anticancer Drug Screen. Data for the mlh1 rad18 strain (AID 175); conditions: S. cerevisiae mlh1 rad18 strain growth inhibition, stronger effect = higher value
Summary of the method: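 Cells of a genetically altered yeast strain, deficient in DNA damage repair, were treated with compound. Their growth was then compared with that of vehicle-treated cultures to give inhibition.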

[3] = NCI Yeast Anticancer Drug Screen. Data for the rad18 strain (AID 177); conditions: S. cerevisiae rad18 mutant growth inhibition, stronger effect = higher value
Summary of the method: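 Compounds are applied to a repair-deficient yeast strain, and growth is compared with that of vehicle-treated cultures to give percent inhibition.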

[4] = NCI Yeast Anticancer Drug Screen. Data for the rad50EPP+ strain (AID 151);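 note: 0% = growth of vehicle-treated control cultures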; conditions: S. cerevisiae rad50 mutant strain, stronger effect = higher value
Summary of the method: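 rad50EPP+ yeast treated with test compounds. Readout: growth vs vehicle control.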

[5] = NCI Yeast Anticancer Drug Screen. Data for the mgt1 strain (AID 153); conditions: S. cerevisiae mgt1 mutant growth inhibition, stronger effect = higher value
Summary of the method: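 Growth inhibition relative to vehicle controls was scored for the mgt1 yeast strain after compound exposure.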

[6] = NCI Yeast Anticancer Drug Screen. Data for the rad50 strain (AID 155);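 note: 0% = growth of vehicle-only cultures of the same strain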; conditions: S. cerevisiae rad50 strain growth inhibition, stronger effect = higher value
Summary of the method: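 Vehicle-treated cultures provide the reference for the growth inhibition reported for compound-exposed, repair-deficient yeast.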

[7] = NCI Yeast Anticancer Drug Screen. Data for the mec2-1 strain (AID 157); conditions: S. cerevisiae mec2-1 strain, stronger effect = higher value
Summary of the method: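 Growth inhibition is read against vehicle-treated controls after compound exposure of the mec2-1 yeast strain, which is defective in DNA damage repair or cell cycle control.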

[8] = NCI Yeast Anticancer Drug Screen. Data for the rad14 strain (AID 159);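 note: 0% = growth of vehicle-treated control cultures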; conditions: S. cerevisiae rad14 strain growth inhibition, stronger effect = higher value
Summary of the method: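 Inhibition of growth is reported for a repair-deficient yeast mutant following compound treatment, calculated relative to cultures that received vehicle.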

[9] = NCI Yeast Anticancer Drug Screen. Data for the sgs1 mgt1 strain (AID 161);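 note: 0% = growth of cultures given vehicle only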; conditions: S. cerevisiae sgs1 mgt1 strain, stronger effect = higher value
Summary of the method: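 Growth of a repair-deficient yeast mutant was monitored after compound treatment and expressed as inhibition relative to vehicle-treated cultures.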

[10] = NCI Yeast Anticancer Drug Screen. Data for the CLN2oe strain (AID 163);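 note: 0% = growth of vehicle-only control cultures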; conditions: S. cerevisiae CLN2oe strain, stronger effect = higher value
Summary of the method: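 Compound-treated yeast; growth vs vehicle ctrl = % inhibition. Genetically altered strain (cell-cycle control).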

[11] = NCI Yeast Anticancer Drug Screen. Data for the cln2 rad14 strain (AID 165);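 note: 0% = growth equal to vehicle treated cultures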; conditions: S. cerevisiae cln2 rad14 strain, stronger effect = higher value
Summary of the method: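 Growth inhibition, relative to vehicle-treated controls, is the read-out. The test organism is a yeast strain with defined genetic alterations, cln2 rad14.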

[12] = NCI Yeast Anticancer Drug Screen. Data for the bub3 strain (AID 167); conditions: S. cerevisiae bub3 mutant strain, stronger effect = higher value
Summary of the method: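 Mutant yeast screening strain plus compound; vehicle-treated cultures serve as the 0% inhibition reference.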

[13] = NCI Yeast Anticancer Drug Screen. Data for the wt2 strain (AID 169); conditions: S. cerevisiae wt2 strain growth inhibition, stronger effect = higher value
Summary of the method: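 Compound exposure of yeast; growth compared with vehicle controls; inhibition reported.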

[14] = NCI Yeast Anticancer Drug Screen. Data for the mlh1 strain (AID 171);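 note: 0% = growth of vehicle-treated control cultures of the same strain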; conditions: S. cerevisiae mlh1 strain growth inhibition, stronger effect = higher value
Summary of the method: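 Compounds are applied to a genetically altered yeast strain, and its growth is compared with that of vehicle-treated cultures to give percent inhibition.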

[15] = NCI Yeast Anticancer Drug Screen. Data for the wt1 strain (AID 149);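 note: 0% = growth of vehicle-treated wt1 cultures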; conditions: S. cerevisiae wt1 strain (SPY 50644) growth inhibition, stronger effect = higher value
Summary of the method: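 Each compound is tested on wt1 yeast and the loss of growth versus vehicle gives the inhibition value.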

[16] = at 5.0 µM (retest, dose inferred, filed as 0.5)
[17] = at 50.0 µM (retest, dose inferred, filed as 5.0)

Measured: growth inhibition

COc1ccc(/C(=N/O)c2ccccc2C2=Nc3ccccc3C(NCc3ccccc3)O2)cc1C (centres undefined)
inactive: [1]; at 1.2 µM -2% | [1]; at 3.7 µM -2% | [1]; at 11.0 µM 2% | [1]; at 33.0 µM 45% | [2]; [16] 2% | [3]; at 1.2 µM 0% | [3]; at 3.7 µM 0% | [3]; at 11.0 µM 11% | [3]; at 33.0 µM 67%
active: [1]; at 100.0 µM 95% | [2]; [17] 93% | [2]; at 50.0 µM 94.2% | [3]; at 100.0 µM 94%

CCOC(=O)/C=C1\CCCn2c1ncc(C(=O)OCC)c2=O
inactive: [4]; at 1.2 µM -1% | [4]; at 3.7 µM -2% | [4]; at 11.0 µM -2% | [4]; at 33.0 µM -4% | [4]; at 100.0 µM -1% | [5]; at 1.2 µM 3% | [5]; at 3.7 µM 2% | [5]; at 11.0 µM 6% | [5]; at 33.0 µM -2% | [5]; at 100.0 µM 26% | [6]; at 1.2 µM -1% | [6]; at 3.7 µM -8% | [6]; [16] 8% | [6]; at 11.0 µM -3% | [6]; at 33.0 µM 20% | [6]; [17] 30% | [6]; at 50.0 µM 69.5% | [6]; at 100.0 µM 31% | [7]; at 1.2 µM 3% | [7]; at 3.7 µM 4% | [7]; [16] -5% | [7]; at 11.0 µM 7% | [7]; at 33.0 µM 17% | [7]; [17] 42% | [7]; at 100.0 µM 32% | [8]; at 1.2 µM 4% | [8]; at 3.7 µM 2% | [8]; at 11.0 µM 7% | [8]; at 33.0 µM 12% | [8]; at 100.0 µM 18% | [9]; [16] 4% | [9]; [17] 9% | [10]; at 1.2 µM 3% | [10]; at 3.7 µM 4% | [10]; at 11.0 µM 7% | [10]; at 33.0 µM 12% | [10]; at 100.0 µM 13% | [11]; [16] -25% | [11]; [17] 24% | [11]; at 50.0 µM 55.7% | [12]; at 1.2 µM 2% | [12]; at 3.7 µM 0% | [12]; [16] -13% | [12]; at 11.0 µM 4% | [12]; at 33.0 µM 10% | [12]; at 50.0 µM 59.5% | [12]; at 100.0 µM 28% | [13]; at 1.2 µM 1% | [13]; at 3.7 µM 2% | [13]; at 11.0 µM 4% | [13]; at 33.0 µM 11% | [13]; at 100.0 µM 28% | [14]; at 1.2 µM 2% | [14]; at 3.7 µM 3% | [14]; at 11.0 µM 8% | [14]; at 33.0 µM 15% | [14]; at 100.0 µM 38% | [1]; at 1.2 µM 3% | [1]; at 3.7 µM 5% | [1]; at 11.0 µM 6% | [1]; at 33.0 µM 24% | [1]; at 100.0 µM 51% | [2]; [16] 8% | [2]; [17] 48% | [3]; at 1.2 µM 1% | [3]; at 3.7 µM 5% | [3]; at 11.0 µM 14% | [3]; at 33.0 µM 30% | [3]; at 100.0 µM 55%
active: [7]; at 50.0 µM 77% | [9]; at 50.0 µM 81.7% | [12]; [17] 94% | [2]; at 50.0 µM 89.8%

CCCCCCCCCCCCCCCCCN
32.8% (inactive) and 90.2% (active): [12]; at 50.0 µM
3.15% (inactive) and 90.2% (active): [6]; at 50.0 µM
-6.55% (inactive) and 92% (active): [7]; at 50.0 µM
active: [15]; at 33.0 µM 90% | [15]; at 100.0 µM 94% | [5]; at 11.0 µM 86% | [5]; at 33.0 µM 97% | [5]; at 100.0 µM 96% | [6]; at 11.0 µM 85% | [6]; at 33.0 µM 97% | [6]; [17] 96% | [6]; at 100.0 µM 94% | [7]; at 11.0 µM 91% | [7]; at 33.0 µM 98% | [7]; [17] 97% | [7]; at 100.0 µM 93% | [8]; at 33.0 µM 95% | [8]; at 100.0 µM 94% | [10]; at 11.0 µM 94% | [10]; at 33.0 µM 98% | [10]; at 100.0 µM 95% | [11]; [17] 90% | [12]; at 11.0 µM 90% | [12]; at 33.0 µM 98% | [12]; [17] 97% | [12]; at 100.0 µM 95% | [13]; at 33.0 µM 90% | [13]; at 100.0 µM 96% | [14]; at 11.0 µM 90% | [14]; at 33.0 µM 97% | [14]; at 100.0 µM 94% | [1]; at 33.0 µM 97% | [1]; at 100.0 µM 96% | [2]; [17] 96% | [3]; at 100.0 µM 93%
47.4% (inactive) and 92.5% (active): [9]; at 50.0 µM
inactive: [15]; at 1.2 µM -23% | [15]; at 3.7 µM -25% | [15]; at 11.0 µM -5% | [5]; at 1.2 µM -29% | [5]; at 3.7 µM -24% | [6]; at 1.2 µM -27% | [6]; at 3.7 µM -17% | [6]; [16] 26% | [7]; at 1.2 µM -37% | [7]; at 3.7 µM -28% | [7]; [16] 51% | [8]; at 1.2 µM -31% | [8]; at 3.7 µM -24% | [8]; at 11.0 µM 14% | [9]; [16] 7% | [9]; [17] 50% | [10]; at 1.2 µM -22% | [10]; at 3.7 µM 11% | [11]; [16] 16% | [11]; at 50.0 µM 6.8% and 37% | [12]; at 1.2 µM -10% | [12]; at 3.7 µM -4% | [12]; [16] 54% | [13]; at 1.2 µM -15% | [13]; at 3.7 µM -12% | [13]; at 11.0 µM 49% | [14]; at 1.2 µM -31% | [14]; at 3.7 µM 0% | [1]; at 1.2 µM -46% | [1]; at 3.7 µM -3% | [1]; at 11.0 µM 58% | [2]; [16] 41% | [3]; at 1.2 µM -38% | [3]; at 3.7 µM -18% | [3]; at 11.0 µM 61% | [3]; at 33.0 µM 15%
23.5% (inactive) and 89.9% (active): [2]; at 50.0 µM
